{
  "source": "PubChem BioAssay (EPA / NIEHS)",
  "note": "Records with an inconclusive call do not appear. Active and inactive are the calls of the source. The calls were made as follows: active = hit-call score of the fitted dose curve at least 0.9, where 1 is the maximum; inconclusive = response in the unintended direction; inactive = score below 0.9.",
  "data": [
    {"test": "STM_H9_OrnCyssISnorm_ratio: Stemina devTOX quickPredict H9 human embryonic stem cell (hESC)-based Assay for Ornithine (ORN):Cystine (CYSS) Ratio (AID 2283714)", "procedure": "STM_H9_secretome utilizes undifferentiated H9 cells to measure relative changes in two metabolites, ornithine (ORN) and cystine (CYSS) in the secretome, targeting a critical drop in the ORN/CYSS ratio as a biomarker for developmental toxicity.STM_H9_OrnCyssISnorm_ratio is one of 10 components calculated in the STM_H9_secretome assay. It is the ratio value of OrnISnorm_perc to CyssISnorm_perc.Data from the assay component STM_H9_OrnCyssISnorm_ratio was analyzed at the assay endpoint STM_H9_OrnCyssISnorm_ratio in the positive analysis fitting direction relative to DMSO as the negative control and baseline of activity. Using a type of binding reporter, gain or loss-of-signal activity can be used to understand relative metabolite change.\nH9 hESCs maintained in a pluripotent state were exposed to test compound for 72h with chemical replenishment with media replacement every 24h. Cell-conditioned media from the final 24-h treatment period was collected for analysis of the targeted biomarker, and cell viability of the corresponding cell layer was assessed. The chemical library was tested in blinded fashion. Each test plate included 1uM Methotrexate (MTX; Selleck Chemicals, Houston, Texas) as a positive reference, 5 nM MTX as a negative reference, 0.1% DMSO as the neutral (vehicle) control, and sample-level media blanks.H9 cell-conditioned media from the final 24-h treatment period was collected for analysis of the targeted biomarker and cell viability was measured from the corresponding cell layer. Cell viability was measured using the CellTiter-Fluor assay (Promega, Madison, Wisconsin) based on proteolytic cleavage of a substrate to fluorescent signal proportional to the number of living cells. The cell viability Relative Fluorescence Unit (RFU) was background corrected and normalized to mean RFU of the neutral control (0.1% DMSO). The collected H9-cell-conditioned media samples were processed for targeted biomarker analysis as described (Palmer et al., 2013). Briefly, spent media samples were deproteinized (40% acetonitrile) and processed for UPLC-HRMS. Data acquisition was performed using 4 separate UPLC-HRMS systems, consisting of an Agilent 1290 Infinity LC system (Agilent Technologies) interfaced with an Agilent high-resolution mass spectrometer (models G6520A, G6520B, G6530A, and G6224A). A Waters Acquity UPLC BEH Amide column (2.1mm x 50mm, 1.7lm particle size; Waters, Milford, Massachusetts) maintained at 40C was applied for separation of metabolites using a 6.5min solvent gradient with 0.1% formic acid in water and 0.1% formic acid in acetonitrile (1.0ml/min flow rate). Data were acquired using MassHunter Acquisition software (version B 04.00, Agilent Technologies). The extracted ion chromatogram (EIC) areas for ORN, CYSS, and their respective spike-in C13-standards were determined using the Agilent MassHunter Quantitative Analysis software, version B.05.00 or newer (Agilent Technologies), and data were normalized as described in Palmer et al. (2017).", "values": [
      {"compound": "CNC(=O)Oc1cccc2c1OC(C)(C)C2", "outcome": "inactive"},
      {"compound": "COc1cc(C=O)cc2c1[C@H](COC(N)=O)[C@]1(OC(C)=O)ON2C[C@H]2[C@@H]1N2C(C)=O", "AC50": "0.000797 µM (active)"},
      {"compound": "Cn1cc(-c2ccccc2)c(=O)c(-c2cccc(C(F)(F)F)c2)c1", "outcome": "inactive"},
      {"compound": "Clc1ccc(C(c2ccc(Cl)cc2)C(Cl)Cl)cc1", "outcome": "inactive"},
      {"compound": "O=[N+]([O-])c1ccc(Oc2ccc(Cl)cc2Cl)cc1", "AC50": "50 µM (active)"},
      {"compound": "[Cl-].[Cl-].[Hg+2]", "AC50": "0.995 µM (active)"},
      {"compound": "CN(C)C(=O)Nc1ccc(Cl)cc1", "outcome": "inactive"},
      {"compound": "CO[C@@H]1[C@H](OC(=O)NC(=O)CCl)CC[C@]2(CO2)[C@H]1[C@@]1(C)O[C@@H]1CC=C(C)C", "AC50": "0.0656 µM (active)"},
      {"compound": "Cc1cccc(N)c1N", "AC50": "74.5 µM (active)"},
      {"compound": "CC(C)(C)C(O)(CCc1ccc(Cl)cc1)Cn1cncn1", "note": "(centres undefined)", "AC50": "45 µM (active)"},
      {"compound": "CCCCCCCCn1sccc1=O", "AC50": "22.4 µM (active)"},
      {"compound": "COC(=O)Nc1nc2ccccc2[nH]1", "AC50": "6.5 µM (active)"},
      {"compound": "CC(C)COC(=O)c1ccccc1C(=O)OCC(C)C", "AC50": "35.3 µM (active)"},
      {"compound": "CCCCOC(=O)c1ccccc1C(=O)OCc1ccccc1", "AC50": "34.6 µM (active)"},
      {"compound": "Cc1ccc(N)cc1", "AC50": "30.4 µM (active)"},
      {"compound": "CCC[CH2][Sn]([Cl])([CH2]CCC)[CH2]CCC", "AC50": "0.497 µM (active)"},
      {"compound": "Cc1ccc(N)c(N)c1", "AC50": "22.7 µM (active)"},
      {"compound": "Oc1ccc2ccc3cccc4ccc1c2c34", "outcome": "inactive"},
      {"compound": "Brc1ccc(Oc2ccccc2)cc1", "outcome": "inactive"},
      {"compound": "C[N+](C)(C)CC1CO1", "note": "(centres undefined)", "AC50": "16.5 µM (active)"},
      {"compound": "CCCCCOC(=O)c1ccccc1C(=O)OCCCCC", "AC50": "21.9 µM (active)"},
      {"compound": "CCCCCCCCCCCCCN1CC(C)OC(C)C1", "note": "(centres undefined)", "AC50": "2.62 µM (active)"},
      {"compound": "Nc1ccc(Oc2ccc(N)cc2)cc1", "AC50": "50.2 µM (active)"},
      {"compound": "OCCCBr", "outcome": "inactive"}
    ]}
  ]
}
